Compound activity deposited in PubChem BioAssay by National Center for Advancing Translational Sciences (NCATS).
Pf Dd2 growth – blocks in vitro growth of P. falciparum Dd2. 120,000 tested, 4.3% active. P. falciparum Dd2 growth, SYBR Green, 72 h. AID 1347417. Potency, µM (series often up to 28.9 µM), usual class: inhibitors; active means well fitted inhibition curve with a large enough effect; further: nearly all actives have a fitted effect of over 65% in size
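Readout: SYBR Green fluorescence, 485 nm excitation, 535 nm emission, after ~16 h lysis at 37C. Before that, Dd2-infected red cells (2.5% hematocrit) grew 72 h with compound, 29 uM top final concentration.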
Numbers stand for hits; . = inactive; ! = not confirmed by another sample; [ ] = another dose, or the depositor's remark. This excerpt belongs to a sample that is enriched for hits.

SMILES	Pf Dd2 growth
CCOc1cc(CNc2ccc(O)cc2)cc(Cl)c1OCc1ccccc1	12.6µM
COc1cccc(C(=O)N2CCC(N3C[C@H](O)C[C@H]3C(=O)NCc3ccc(C)o3)CC2)c1	.
Cc1cc(C)c2c(C(=O)N(C)Cc3nc(C)no3)cc(C)nc2c1	.
O=C(NCCc1ccccc1)N1CCCC(c2nc(CCOc3ccc(F)cc3)no2)C1 (stereo not drawn)	.
CCc1cc(C(=O)N2CCC3(CC2)CC(c2ccccc2)C(=O)N3)cs1 (stereo not drawn)	.
Cc1c(C(=O)Nc2ccc(F)cc2)sc2nc[nH]c(=O)c12	.
CC(C)(C)CNCC1(O)CCCN(Cc2cccc(F)c2F)C1=O (stereo not drawn)	4.5µM
O=C(O)CCC(=O)N1Cc2ccccc2CC2(CCCN2Cc2ccccc2)C1 (stereo not drawn)	.
O=C(NCCc1noc(C2CC2)n1)NC1CCCC1	.
Cc1ccc(C(=O)N2CCC3(CC2)NC(=O)N(Cc2ccccc2)C3=O)cc1F	.
COc1ccccc1CNC(=O)CCC1CCCN(S(=O)(=O)c2ccccc2F)C1 (stereo not drawn)	.
Cc1ccc(C(=O)N2CCCCCCNC(=O)[C@@H]3C[C@@H](C(=O)N4CCc5ccccc5C4)C[C@@H]32)s1	7.9µM
CCc1ccc(CNC(=O)c2ccc(CSc3nc4ccncc4n3Cc3ccccc3)cc2)cc1	10µM
Cc1ccc(NC(=O)N2CCC(CCN)CC2)cc1	.
CCn1cc(S(=O)(=O)N2CCCCCCNC(=O)[C@@H]3CCCC[C@@H]32)cn1	.
Cc1nn(C)c2nc(-c3ccccn3)nc(NCc3ccc4c(c3)OCO4)c12	8.9µM
CCNc1ncc(C(=O)N[C@H](c2cccs2)C2CC(O)C2)cn1 (stereo partly drawn)	.
COCC1CN(C(C)=O)CC12CCN(C(=O)Cc1ccc(OC)cc1)CC2 (stereo not drawn)	.
Cc1ccc(CN2CCN(C(=O)c3ccc4c(c3)C(O)CCCCCN4C)CC2)cc1 (stereo not drawn)	13µM
Cc1ccc(Cl)cc1N1CCN(S(=O)(=O)c2ccc3[nH]c4c(c3c2)CCCC4)CC1	.
CC(C)N1CCN(Cc2cnc(N3CCOCC3)s2)CC1CCO (stereo not drawn)	.
CN1CCN(C(=O)c2cnn(-c3cccc(F)c3)c2C2CCN(C(=O)OC(C)(C)C)CC2)CC1	.
CCNC(=O)N1C[C@@H](Oc2ccccc2)C[C@@H]1C(=O)N1CCOCC1	.
C[C@@H](NC(=O)[C@@]1(O)C[C@@H](O)[C@H](O)[C@@H](NC(=O)Nc2ccc(OC(F)(F)F)cc2)C1)C(N)=O	.
COCCOc1cc(=O)n2c(c1C(=O)NCCC1=CCCCC1)CCOCC2	.
SMILES	Pf Dd2 growth
O=C(COc1ccccc1)NCC(=O)N1CCCCCCNC(=O)CC1c1ccccc1 (stereo not drawn)	.
CCOc1ccccc1CN1CCc2nc(N3CCOCC3)[nH]c(=O)c2CC1	.[5.79 µM]
CCCCn1cc(S(=O)(=O)c2ccc(OC)cc2)c(=O)c2cc(CC)ccc21	.
COCCn1ccnc1C1CCCN(c2ncnc3c2CCC3)C1 (stereo not drawn)	.
CC(C)CNC(=O)CN1CN(c2ccccc2)C2(CCN(C(=O)NC3CCCCC3)CC2)C1=O	1.6µM
C[C@@H]1C(=O)O[C@H]2[C@H]1CC[C@@]1(C)Cc3sc(NC(=O)NC4CCCCC4)nc3[C@@H](C)[C@H]21	11.2µM
Cc1c(C(=O)OC2CCCCC2)[nH]c2c1C(=O)CC(c1ccccc1)C2 (stereo not drawn)	.
COc1ccccc1NC(=O)C1=C(C)Nc2ncnn2C1c1ccccc1C(=O)O (stereo not drawn)	1.3µM
Cc1cccc(NC(=O)CSc2nc3c([nH]c4ccccc43)c(=O)n2C)c1	.
COc1cccc(NC(=O)C2N(C(C)C)C(=O)C23CCCC3)c1 (stereo not drawn)	.
COC(=O)c1ccc2c(c1)N(Cc1ccccc1)C(=O)c1ccccc1S2(=O)=O	.
COc1cc(NC(=O)CSc2nc3ccccc3nc2Cc2ccccc2OC)cc(OC)c1	.
CCN1CCN(c2cc(C)c3cc(NC(=O)c4cc(OC)cc(OC)c4)ccc3n2)CC1	0.4µM
COc1ccccc1C(=O)Nc1ccnn1C1CCN(c2cnccn2)CC1	.
CC(=O)c1ccc(NC(=O)N[C@@H]2C=C(C(=O)N[C@H](C)C(N)=O)C[C@@H](O)[C@@H]2O)cc1	.
Cc1nnc2n1C(C)CN(C(=O)CCCn1nnc(-c3ccc(F)cc3)n1)C2 (stereo not drawn)	.
COc1ccc(-c2cc(C[C@H]3CNCC[C@H]3CC(=O)Nc3nccs3)no2)cc1	.
O=C(N[C@H](c1ccccn1)C1CC(O)C1)c1cnc2ccccn2c1=O (stereo partly drawn)	.
O=C(c1cccnc1)N1CCCC2(C1)C(=NC1CCCC1)NC(=O)N2c1cc(F)cc(F)c1 (stereo not drawn)	.
COc1ccc(OCC(=O)Nc2ccc(-c3nc4cc(Cl)ccc4o3)cc2)cc1	.
